Rows were chosen to be rich in hits. Some 2.8% of all compounds tested hit in one or more screens of this group.
NSD2 HMT inh: NSD2 (human) methyltransferase inhibition; O96028; NSD2 peptide methylation, AlphaScreen, 120 min; inhibition, % at 12.5 µM; 310,000 tested, 0.54% active; in the data active means inhibition above about 50%
PAX8 inh HTS: lowers PAX8-driven luciferase in RMG-I cells; RMG-I TPO-luciferase reporter, SteadyGlo, 24 h; inhibition, % at 12.6 µM; 360,000 tested, 1.2% active; AID 652154;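 active means mean replicate inhibition at least 60% with every replicate also reaching 60%; inconclusive means only one of the two criteria is met; inactive means mean below 60% and not all replicates reaching 60%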;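 further: luciferase light reporting Pax8 driven TPO promoter activity; plate controls were median of neutral control wells for no effect and mitoxantrone controls for full effect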
LMP1 NFkB inh: Epstein-Barr LMP1 NF-kappaB reporter inhibition. LMP1-induced NF-kappaB luciferase reporter cells, luminescence. inhibition, % at 12.5 µM. 350,000 tested, 0.69% active; in the data active means inhibition above about 41%; inconclusive means no clear call, values can overlap the other calls;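 further: 0% = neutral control wells and 100% = reference inhibitor control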
Env fusion inh: blocks HIV Env-driven cell-cell fusion | AID 651610 | 360,000 tested, 1.1% active | HeLa-JRFL Env/CEM21 cell fusion, luciferase | inhibition, % at 12.3 µM;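 active means mean replicate inhibition score of at least 50 and every replicate individually at or above 50; inconclusive means only one of the two criteria met; inactive means mean below 50 and not all replicates reaching 50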;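 further: 0% = plate neutral controls and 100% = maraviroc near 300 nM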
Shn3 3UTR inh: inhibitors of Schnurri-3 3'UTR reporter in osteoblasts | Clone20 osteoblast Shn3 3'UTR firefly luciferase, 24 h | inhibition, % at 12.5 µM | 360,000 tested, 0.52% active | AID 588674;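 active means mean inhibition of at least 75% with every replicate also reaching 75%; inconclusive means mean inhibition at least 75% but some replicate below; inactive means mean inhibition below 75%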;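 further: 0% = median of neutral control wells and 100% = pilot-screen positive control compound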
Glyco luc inh: N-linked glycosylation inhibition. D54 ERlucT glycosylation luciferase reporter, 24 h; percent of 100 nM tunicamycin response. reporter increase, % at 12.5 µM. 360,000 tested, 0.23% active;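 active means mean luciferase reporter signal, scaled so untreated is 0 and the glycosylation-blocking control 100, at or above a set limit in every replicate; inconclusive means mean reaches the limit but not every replicate does; inactive means mean below the limit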;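 further: luciferase carries N-glycosylation sites so blocking glycosylation raises the light; 0% = median of neutral control wells and 100% = median of 100 nM tunicamycin wells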
Active calls of the source: *; i = inactive; ? = inconclusive; / = not tested or not shown; [ ] = remark or other dose.

SMILES | NSD2 HMT inh | PAX8 inh HTS | LMP1 NFkB inh | Env fusion inh | Shn3 3UTR inh | Glyco luc inh
CN1C[C@@H]2C[C@@H](C3=Cc4cc(Cl)ccc4OC3)N3CCC[C@@]23C1=O | -2 | -30 | -5 | 8 | -9 | 4
CC(C)CC#Cc1ccc2c(c1)O[C@H](CN(C)S(=O)(=O)c1cccc(F)c1)[C@H](C)CN([C@H](C)CO)S2(=O)=O | / | / | / | 44[16.7 µM] | / | /
CCOC(=O)C1=C(c2ccccc2)c2ccccc2N(S(=O)(=O)C(F)(F)F)C1C(=O)OCC (stereo not drawn) | / | -13 | -2 | 60* | 5 | -2
O=C(c1ccc(F)cc1)N1CC(=O)N2[C@H](C1)[C@H](c1ccc(/C=C/c3ccccc3)cc1)[C@@H]2CO | / | 69* | / | / | / | /
CCOc1ccccc1CN1[C@@H](c2ccc(OC)cc2)CC(C(=O)OC)(C(=O)OC)[C@H]1c1ccccc1 | / | -10 | / | 61* | / | /
CCN(CCO)c1ccc(N=Nc2cc(C)[nH]n2)cc1 | 9 | 87* | 63* | 40 | 15 | -21
Cc1ccccc1Cn1cnc2ccccc2c1=O | -1 | 160* | -6 | -26 | -25 | 0
Cc1csc(N/N=C/c2ccccc2F)n1 | 4 | -68 | 87* | -36 | -82 | -5
CCOc1ccc(NS(=O)(=O)c2ccc(NS(C)(=O)=O)cc2)cc1 | 3 | / | 5 | / | 27 | 0
COc1ccc(CN2CC(=O)N3[C@H]4c5ccc(OC)cc5OC[C@@H]4[C@H](c4ccccc4)[C@]3(C)C2=O)cc1 | / | 10 | -8 | 32 | 27 | -1
NNC(=O)c1cccc(COc2ccc(Br)cc2)c1 | -2 | -16 | 38 | -6 | -22 | -9
CC(C)c1cccc(-c2ccc3c(c2)S(=O)(=O)c2cccc(C(=O)NCc4ccccc4Cl)c2C3=O)c1 | / | / | -19 | / | 37 | 197*
CC1CCN(CC(=O)Nc2ccc(S(=O)(=O)N3CCCC(C)C3)cc2)CC1 (stereo not drawn) | 15 | -19 | -1 | 10 | 26 | -7
CC1(C)CC(=O)C2=C(C1)N1C(=C(C#N)C2c2ccccc2Cl)N=C(N)c2ccccc21 (stereo not drawn) | / | 2 | 11 | -1 | 6 | 1
Cc1onc(-c2ccccc2)c1C(=O)NC(=S)NNC(=O)c1ccc(O)cc1 | 3 | 43 | 5 | 69* | 41 | 0
COc1cccc(CNC(=O)C[C@@H]2CC[C@H](NS(=O)(=O)c3ccccc3OC)[C@@H](CO)O2)c1 | / | -13 | / | 16[16.7 µM] | / | /
CCNC(=O)C[C@H]1CC[C@@H]2[C@H](COc3ccc(NC(=O)Nc4ccccc4F)cc3C(=O)N2C)O1 | / | -8 | / | 6[16.7 µM] | / | /
CO[C@H]1CN(C)C(=O)c2cc(NC(=O)C3CC3)ccc2OC[C@@H](C)N(C(=O)c2ccncc2)C[C@@H]1C | / | 7 | / | -25[16.7 µM] | / | /
CCCCCn1ccc(=N)cc1 | -1 | / | 13 | / | 32 | -5
COc1ccccc1-c1csc(C(NC(C)=O)c2ccccc2)n1 (stereo not drawn) | 0 | 7 | / | 29 | -9 | 42*
O=CNc1ccc2c(c1)Cc1cc([N+](=O)[O-])ccc1-2 | -2 | -36 | 14 | 75* | 0 | 9
CCOc1ccccc1CNC(=O)C1CCN(c2nnc(C)c3c(C)n(-c4ccc(C)cc4)nc23)CC1 | 0 | 79* | -1 | 12 | 41 | -15
CCCN1C[C@H](C)[C@@H](OC)CN(C)C(=O)c2cc(NC(=O)C3CCC3)ccc2OC[C@H]1C | / | 2 | / | -14[16.7 µM] | / | /
Clc1ccccc1/C=N/Nc1cc(N2CCOCC2)ncn1 | -3 | -36 | -25 | -18 | -117 | 5
Cc1nn(-c2ccccc2)c(Cl)c1C(=O)NCCCCNC(=O)c1c(C)nn(-c2ccccc2)c1Cl | 5 | / | 61* | / | -32 | 1
SMILES | NSD2 HMT inh | PAX8 inh HTS | LMP1 NFkB inh | Env fusion inh | Shn3 3UTR inh | Glyco luc inh
CCOc1ccc(/C=N/Nc2cc(N3CCOCC3)ncn2)c(O)c1 | 2 | 49 | 56* | 11 | 93* | -6
C[C@@H]1CCCCO[C@H](CN(C)Cc2ccc(C(F)(F)F)cc2)[C@H](C)CN([C@H](C)CO)C(=O)c2cc(NS(=O)(=O)c3ccccc3)ccc2O1 | / | 89* | / | ? | / | /
COc1cccc(-n2nnnc2S(C)(=O)=O)c1 | / | / | 90* | / | 97* | -16
O=S(=O)(c1ccccc1)N1CCN(c2cc(-c3ccccc3)nc3ncnn23)CC1 | 0 | / | 43* | -11 | 84* | -3
O=C(C1CC1)N1C[C@@H]2[C@H](c3ccccc31)[C@@H](CO)N2C(=O)c1ccccn1 | / | -15 | / | / | / | /
COC(=O)C1=C(C)N(Cc2ccc(Cl)cc2)C(=S)NC1c1cccc(F)c1 (stereo not drawn) | / | -28 | / | 8 | / | /
CNC[C@@H]1OCCCC[C@H](C)Oc2ccc(NC(=O)Nc3c(C)noc3C)cc2C(=O)N([C@@H](C)CO)C[C@@H]1C | / | -17 | / | -17[16.7 µM] | / | /
C[C@@H]1CN([C@@H](C)CO)S(=O)(=O)c2ccc(Br)cc2O[C@@H]1CN(C)CC1CC1 | / | 14 | / | -5[16.7 µM] | / | /
C[C@@H]1CN([C@H](C)CO)C(=O)Cc2cc(NS(=O)(=O)c3cn(C)cn3)ccc2O[C@@H]1CN(C)S(=O)(=O)c1ccc(Cl)cc1 | / | -12 | / | 6[16.7 µM] | / | /
C[C@@H]1CN([C@@H](C)CO)C(=O)c2cccc(NC(=O)Nc3ccc(C(F)(F)F)cc3)c2O[C@H]1CN(C)Cc1ccc(Cl)c(Cl)c1 | / | / | / | 85*[16.7 µM] | / | /
COc1cc(NC2c3ccccc3C(=O)N2Cc2ccccc2Cl)cc(OC)c1 (stereo not drawn) | 8 | 4 | 0 | 65* | 13 | -2
CCOC(=O)C1=C[C@@H](C(C)(C)C)N(S(=O)(=O)c2ccc(C)cc2)[C@H]1c1ccc(OC)cc1 | / | 26 | / | 15 | 14 | -7
Cc1ccc(S(=O)(=O)c2nc(-c3ccccc3F)oc2N2CCN(C)CC2)cc1 | 12 | / | / | / | / | /
COc1cc(OC)c(/C=C2\SC(=O)N(CC(=O)Nc3ccccc3F)C2=O)c(OC)c1 | 0 | 21 | 44* | -23 | 5 | -2
CN(C)CCNC(=O)c1cccc2ccc(-c3ccc(-c4ccccc4)cc3)nc12 | 1 | 41 | -2 | -49 | -5 | 16
CC1CCC(NC(=O)CCn2ccc3cc(S(=O)(=O)N4CCCC4)ccc32)CC1 (stereo not drawn) | -3 | -21 | 1 | 73* | -2 | 4
CC(Cl)=CCn1c(NCCc2ccccc2)nc2c1c(=O)n(C)c(=O)n2C | / | 0 | / | 94* | 92* | -6
COc1ccccc1NC(=O)N[C@H]1CC[C@H](CC(=O)N[C@@H](C)c2ccccc2)O[C@H]1CO | / | -10 | / | -2[16.7 µM] | / | /
